Assay results published in PubChem BioAssay (EPA / NIEHS).
The source made the active and inactive calls. Rule for the calls: active = hit-call score of the fitted dose curve at least 0.9, where 1 is the maximum; inactive = score below 0.9.

Tests used:
[1] = APR_HepG2_NuclearSize_72hr: Apredica 72-hour HepG2 Assay for Nuclear Size (AID 2282925); conditions: high-content imaging, actives raise or lower the signal
Procedure, shortened: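 Compounds (0.39–200 uM, final DMSO 0.5%) were applied to HepG2 for 72 hr. Cells were then formaldehyde-fixed, permeabilized and labelled with Hoechst 33342. Nuclear diameter was quantified from six images per well.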

[2] = ATG_CRE_CIS: Attagene CIS-FACTORIAL HepG2 Assay for human cAMP Responsive Element (CRE) binding protein 3 (AID 2282926); conditions: HepG2 CRE cis-reporter, Attagene multiplexed mRNA; actives raise or lower the signal
Procedure, shortened: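 Assay format: transient reporter transfection of HepG2, 24 h treatment, total RNA isolation with DNase I step. Reporter abundance read by fluorescence after PCR and capillary separation; DMSO-normalised gain or loss fitting.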

[3] = target: CCAAT/enhancer-binding protein beta (Homo sapiens) (UniProt P17676); assay: ATG_C_EBP_CIS: Attagene CIS-FACTORIAL HepG2 Assay for human CCAAT/Enhancer Binding Protein (C/EBP) beta (AID 2282927); conditions: HepG2 Attagene cis-factorial transcription factor reporter; actives raise or lower the signal
Procedure, shortened: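 RT-PCR/capillary electrophoresis fluorescence of reporter mRNA, 24 h post-dose, in HepG2 cells carrying transfected cis-promoter reporter units. Bidirectional curve fitting against DMSO baseline captures gain or loss of signal.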

[4] = ATG_DR4_LXR_CIS: Attagene CIS-FACTORIAL HepG2 Assay for human Liver X Receptor (LXR), DR4 submotif (AID 2282929); conditions: HepG2 Attagene DR4 cis-reporter, mRNA transcription; actives raise or lower the signal
Procedure, shortened: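 DR4 cis-reporter in HepG2, 24 h exposure. Detection: RT-PCR, 6-FAM labelling, CE fragment analysis. Endpoint fitted bidirectionally, DMSO = baseline.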

[5] = target: Aryl hydrocarbon receptor (Homo sapiens) (UniProt P35869); assay: ATG_Ahr_CIS: Attagene CIS-FACTORIAL HepG2 Assay for human Aryl Hydrocarbon Receptor (Ahr) (AID 2282930); conditions: HepG2 AhR cis-factorial reporter transcription; actives raise or lower the signal
Procedure, shortened: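 HepG2 cells transiently transfected with cis-element-driven multiplexed reporter transcription units; endogenous transcription factor activity measured as reporter mRNA 24 h after dosing. RT-PCR, 6-FAM labelling, HpaI digestion, capillary electrophoresis; bidirectional fitting versus DMSO baseline.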

[6] = ATG_AP_1_CIS: Attagene CIS-FACTORIAL HepG2 Assay for human Activator Protein 1 (AP-1) (AID 2282931); conditions: HepG2 Attagene cis-factorial AP-1 reporter mRNA; actives raise or lower the signal
Procedure, shortened: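 Cis-regulated reporter units transiently expressed in HepG2 report endogenous transcription-factor activity. Signal: reporter mRNA at 24 h, via RT-PCR and fluorescent capillary electrophoresis. Endpoint derived by bidirectional fitting, DMSO as negative control.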

[7] = ATG_AP_2_CIS: Attagene CIS-FACTORIAL HepG2 Assay for human Activator Protein 2 (AP-2) (AID 2282932); conditions: HepG2 AP-2 cis-reporter, Attagene transcription factor profiling; actives raise or lower the signal
Procedure, shortened: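 Assay in transfected HepG2 with promoter-regulated reporters, 24 h incubation after dosing. Signal is reporter mRNA fluorescence (RT-PCR, capillary electrophoresis), analysed for both increases and decreases relative to DMSO controls.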

[8] = ATG_BRE_CIS: Attagene CIS-FACTORIAL HepG2 Assay for human Bone Morphogenetic Protein (BMP) Response Element (BRE) (AID 2282933); conditions: HepG2 BMP response element reporter, Attagene transcription factor profiling; actives raise or lower the signal
Procedure, shortened: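 Transient MRTU transfection of human HepG2 liver cells; 24 h compound treatment; total RNA isolated, reverse-transcribed, PCR-amplified, 6-FAM labelled, HpaI-cut, capillary electrophoresis. DMSO = negative control/baseline, bidirectional fit.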

[9] = target: Retinoic acid receptor alpha (Homo sapiens) (UniProt P10276); assay: ATG_DR5_RAR_CIS: Attagene CIS-FACTORIAL HepG2 Assay for human Retinoic Acid Receptor Alpha (RARE), DR5 submotif (AID 2282934); conditions: HepG2 Attagene cis-factorial RARE DR5 reporter, mRNA; actives raise or lower the signal
Procedure, shortened: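 HepG2 cells transiently transfected with multiplexed reporter units under cis (DR5 RARE) promoters, so endogenous transcription factor activity is measured. After 24 h compound exposure, reporter mRNA is quantified by RT-PCR with fluorescent labelling and capillary electrophoresis; bidirectional fitting versus DMSO.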

[10] = target: Transcription factor E2F1 (Homo sapiens) (UniProt Q01094); assay: ATG_E2F_CIS: Attagene CIS-FACTORIAL HepG2 Assay for human E2F Transcription Factor 1 (AID 2282935); conditions: HepG2 Attagene cis-reporter, E2F reporter RNA transcripts; actives raise or lower the signal
Procedure, shortened: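 In this cis-factorial format, endogenous factor activity drives transfected reporters in HepG2; transcripts collected at 24 h are quantified by fluorescence after RT-PCR and capillary separation.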

[11] = ATG_E_Box_CIS: Attagene CIS-FACTORIAL HepG2 Assay for human Enhancer Box (E-box) (AID 2282936); conditions: HepG2 E-box cis-reporter transcription, actives raise or lower the signal
Procedure, shortened: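 Measured 24 h post-dosing in HepG2 cells transfected with multiple cis-regulated reporter units, signal being reporter mRNA induction detected by fluorescent RT-PCR with capillary electrophoresis; gain or loss fitted against DMSO.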

[12] = ATG_M_61_CIS: Attagene CIS-FACTORIAL HepG2 Assay for M61 Transcription Factor (Internal Marker) (AID 2282937); conditions: HepG2 Attagene CIS-FACTORIAL M61 internal marker reporter; actives raise or lower the signal
Procedure, shortened: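 Background-control endpoint: HepG2 cells with cis-regulated reporter constructs, 24 h exposure, reporter mRNA detected via fluorescent primer extension and capillary electrophoresis; values from bidirectional fitting with DMSO baseline.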

[13] = ATG_EGR_CIS: Attagene CIS-FACTORIAL HepG2 Assay for human Early Growth Response 1 (EGR1) (AID 2282938); conditions: HepG2 Attagene CIS-FACTORIAL EGR reporter mRNA; actives raise or lower the signal
Procedure, shortened: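 Endpoint derived by bidirectional fitting versus DMSO vehicle. Method: cis-promoter reporter units transfected into HepG2, 24 h dosing, RNA isolation, RT-PCR with 6-FAM primer extension and HpaI digestion, then capillary electrophoresis fluorescence detection.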

[14] = ATG_M_19_CIS: Attagene CIS-FACTORIAL HepG2 Assay for M19 Transcription Factor (Internal Marker) (AID 2282939); conditions: HepG2 Attagene CIS-FACTORIAL M19 internal marker reporter; actives raise or lower the signal
Procedure, shortened: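 Transfect HepG2 with MRTU reporter library → dose chemical, 24 h → isolate total RNA, reverse-transcribe with oligo(dT) → PCR, 6-FAM label, HpaI cut (2 h, 37 C) → capillary electrophoresis. Bidirectional fit vs DMSO.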

[15] = ATG_ERE_CIS: Attagene CIS-FACTORIAL HepG2 Assay for Estrogen Response Element (ERE) (AID 2282940); conditions: HepG2 ERE cis-reporter, Attagene RNA transcript; actives raise or lower the signal
Procedure, shortened: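 Transient MRTU transfection of human HepG2; cis-element promoters; 24 h dosing; total RNA → RT (oligo dT) → PCR → 6-FAM primer extension → HpaI digest → CE fluorescence. Bidirectional fit, DMSO baseline.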

[16] = ATG_Ets_CIS: Attagene CIS-FACTORIAL HepG2 Assay for human Erythroblast Transformation Specific (ETS) (AID 2282941); conditions: HepG2 ETS cis-reporter transcription, actives raise or lower the signal
Procedure, shortened: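 Cis-regulated reporter mRNA induction in HepG2 (transient transfection), 24 h exposure, RT-PCR plus capillary electrophoresis detection; DMSO serves as negative control and baseline.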

[17] = target: Hepatocyte nuclear factor 3-beta (Homo sapiens) (UniProt Q9Y261); assay: ATG_FoxA2_CIS: Attagene CIS-FACTORIAL HepG2 Assay for human Forkhead box A2 (FOXA2) (AID 2282942); conditions: HepG2 cis-reporter transcription factor activity, 24 h; actives raise or lower the signal
Procedure, shortened: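 Measured: reporter mRNA induction or loss in HepG2 transiently carrying multiple cis-regulated reporter units, 24 h after dosing. Quantified by RT-PCR plus capillary electrophoresis, normalised to DMSO.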

[18] = ATG_FoxO_CIS: Attagene CIS-FACTORIAL HepG2 Assay for human Forkhead box O (FoxO) (AID 2282943); conditions: HepG2 Attagene cis-reporter, FoxO element, mRNA; actives raise or lower the signal
Procedure, shortened: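 HepG2 cells transiently transfected with cis-promoter-driven multiple reporter transcription units; 24 h after chemical dosing, reporter mRNA quantified by RT-PCR, fluorescent primer extension, HpaI digestion and capillary electrophoresis. Bidirectional fitting versus DMSO baseline.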

[19] = ATG_GATA_CIS: Attagene CIS-FACTORIAL HepG2 Assay for human GATA Binding Protein (AID 2282944); conditions: HepG2 GATA cis-element reporter, Attagene multiplex mRNA; actives raise or lower the signal
Procedure, shortened: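 Transient MRTU transfection, HepG2, 24 h compound exposure. Total RNA → oligo(dT) RT → PCR → 6-FAM primer extension → HpaI cut → CE. Bidirectional fit vs DMSO.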

[20] = ATG_CMV_CIS: Attagene CIS-FACTORIAL HepG2 Assay for human CMV (Internal Marker) (AID 2282928); conditions: HepG2 CMV promoter reporter, transcription factor profiling; actives raise or lower the signal;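 note: endpoint acts as a background internal control marker rather than a target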
Procedure, shortened: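 24 h chemical treatment, HepG2 with transient multi-reporter transfection; RNA → oligo(dT) RT → PCR → 6-FAM extension → HpaI digest → CE fluorescence. Bidirectional fit, DMSO negative control.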

Chain of Aryl hydrocarbon receptor (Homo sapiens) (P35869 whole entry, looked up): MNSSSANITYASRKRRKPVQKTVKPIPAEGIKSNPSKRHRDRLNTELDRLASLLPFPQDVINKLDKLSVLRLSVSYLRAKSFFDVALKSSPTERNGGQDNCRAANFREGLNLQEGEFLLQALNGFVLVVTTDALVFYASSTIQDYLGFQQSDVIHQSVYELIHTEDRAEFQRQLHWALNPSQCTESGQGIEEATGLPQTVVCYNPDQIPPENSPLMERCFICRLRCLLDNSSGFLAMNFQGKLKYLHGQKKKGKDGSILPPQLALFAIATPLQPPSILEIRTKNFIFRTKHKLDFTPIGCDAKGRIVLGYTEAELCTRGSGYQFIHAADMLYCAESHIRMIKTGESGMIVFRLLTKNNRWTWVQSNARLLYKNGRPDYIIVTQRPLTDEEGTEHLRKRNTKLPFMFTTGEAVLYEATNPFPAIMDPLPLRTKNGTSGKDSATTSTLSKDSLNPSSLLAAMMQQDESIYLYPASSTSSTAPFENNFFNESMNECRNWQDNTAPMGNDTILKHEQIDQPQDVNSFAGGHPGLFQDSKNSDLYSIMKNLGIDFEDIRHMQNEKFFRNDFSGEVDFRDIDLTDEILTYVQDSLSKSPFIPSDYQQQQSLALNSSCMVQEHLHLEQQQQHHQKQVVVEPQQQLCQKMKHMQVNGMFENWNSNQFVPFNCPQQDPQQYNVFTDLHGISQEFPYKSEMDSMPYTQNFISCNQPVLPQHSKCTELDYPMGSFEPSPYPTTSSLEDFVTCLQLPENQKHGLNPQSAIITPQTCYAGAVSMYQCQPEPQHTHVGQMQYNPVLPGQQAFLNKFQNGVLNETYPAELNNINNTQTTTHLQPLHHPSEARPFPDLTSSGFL
Chain of Transcription factor E2F1 (Homo sapiens) (Q01094 whole entry, looked up): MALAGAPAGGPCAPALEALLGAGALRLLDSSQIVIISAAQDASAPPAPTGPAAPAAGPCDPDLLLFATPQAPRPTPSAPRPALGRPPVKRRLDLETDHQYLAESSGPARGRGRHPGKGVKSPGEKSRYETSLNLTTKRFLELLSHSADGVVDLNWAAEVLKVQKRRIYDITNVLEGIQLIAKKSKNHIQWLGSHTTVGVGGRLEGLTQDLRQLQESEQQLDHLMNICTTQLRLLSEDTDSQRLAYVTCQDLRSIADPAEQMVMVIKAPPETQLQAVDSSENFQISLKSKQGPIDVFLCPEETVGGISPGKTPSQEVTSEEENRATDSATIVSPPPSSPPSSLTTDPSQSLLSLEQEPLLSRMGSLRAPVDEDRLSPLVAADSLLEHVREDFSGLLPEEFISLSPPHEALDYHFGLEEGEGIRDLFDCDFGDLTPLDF
Chain of CCAAT/enhancer-binding protein beta (Homo sapiens) (P17676 whole entry, looked up): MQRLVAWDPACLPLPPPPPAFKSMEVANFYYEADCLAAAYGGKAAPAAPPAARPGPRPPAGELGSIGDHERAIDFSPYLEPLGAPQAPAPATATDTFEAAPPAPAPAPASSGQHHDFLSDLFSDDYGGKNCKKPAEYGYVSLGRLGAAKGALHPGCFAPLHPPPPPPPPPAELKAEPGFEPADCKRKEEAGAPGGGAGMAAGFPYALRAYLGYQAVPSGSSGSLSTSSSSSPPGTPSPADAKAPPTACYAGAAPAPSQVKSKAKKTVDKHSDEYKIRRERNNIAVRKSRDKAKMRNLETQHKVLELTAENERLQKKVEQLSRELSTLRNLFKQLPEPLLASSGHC
Chain of Hepatocyte nuclear factor 3-beta (Homo sapiens) (Q9Y261 whole entry, looked up): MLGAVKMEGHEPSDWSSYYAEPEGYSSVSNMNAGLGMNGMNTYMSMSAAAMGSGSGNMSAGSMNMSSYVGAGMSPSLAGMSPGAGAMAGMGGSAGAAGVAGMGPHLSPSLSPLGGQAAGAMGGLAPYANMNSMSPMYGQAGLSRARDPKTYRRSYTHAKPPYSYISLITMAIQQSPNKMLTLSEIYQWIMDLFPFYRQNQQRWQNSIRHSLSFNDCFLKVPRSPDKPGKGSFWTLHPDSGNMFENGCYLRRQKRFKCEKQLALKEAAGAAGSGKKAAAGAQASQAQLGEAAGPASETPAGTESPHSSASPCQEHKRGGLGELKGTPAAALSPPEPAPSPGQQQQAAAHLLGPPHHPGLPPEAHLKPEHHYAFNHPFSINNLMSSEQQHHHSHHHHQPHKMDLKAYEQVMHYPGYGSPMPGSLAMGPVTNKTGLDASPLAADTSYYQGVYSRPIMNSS
Chain of Retinoic acid receptor alpha (Homo sapiens) (P10276 whole entry, looked up): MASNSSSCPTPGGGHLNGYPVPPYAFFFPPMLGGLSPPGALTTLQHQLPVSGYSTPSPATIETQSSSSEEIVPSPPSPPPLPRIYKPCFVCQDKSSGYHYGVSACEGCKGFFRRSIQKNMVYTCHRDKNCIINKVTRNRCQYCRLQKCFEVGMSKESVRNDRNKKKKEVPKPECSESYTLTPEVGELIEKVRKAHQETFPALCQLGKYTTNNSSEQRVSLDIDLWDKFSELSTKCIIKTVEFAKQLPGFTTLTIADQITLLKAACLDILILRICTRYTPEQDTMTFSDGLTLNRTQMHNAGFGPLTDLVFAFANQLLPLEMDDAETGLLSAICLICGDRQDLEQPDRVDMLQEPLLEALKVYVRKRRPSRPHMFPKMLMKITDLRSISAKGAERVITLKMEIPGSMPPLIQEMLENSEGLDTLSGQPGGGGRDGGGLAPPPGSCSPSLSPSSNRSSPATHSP

## Oc1ccc2ccccc2c1N=Nc1ccccc1
[1]
  outcome: inactive
[2]
  outcome: inactive
[3]
  outcome: inactive
[4]
  outcome: inactive
[5]
  AC50: 0.0105 µM (active)
[6]
  outcome: inactive
[7]
  outcome: inactive
[8]
  outcome: inactive
[9]
  outcome: inactive
[10]
  outcome: inactive
[11]
  outcome: inactive
[12]
  outcome: inactive
[13]
  outcome: inactive
[14]
  outcome: inactive
[15]
  AC50: 4.52 µM (active)
[16]
  outcome: inactive
[17]
  AC50: 0.14 µM (active)
[18]
  outcome: inactive
[19]
  outcome: inactive

## Cc1ccc(Cl)cc1
[1]
  outcome: inactive
[2]
  outcome: inactive
[3]
  outcome: inactive
[20]
  outcome: inactive
[4]
  outcome: inactive
[5]
  outcome: inactive
[6]
  outcome: inactive
[7]
  outcome: inactive
[8]
  outcome: inactive
[10]
  outcome: inactive
[11]
  outcome: inactive
[12]
  outcome: inactive
[13]
  outcome: inactive
[14]
  outcome: inactive
[15]
  outcome: inactive
[16]
  outcome: inactive
[17]
  outcome: inactive
[18]
  outcome: inactive
[19]
  outcome: inactive

## CCCCOC(=O)CCCCCCCCC(=O)OCCCC
[1]
  outcome: inactive
[2]
  outcome: inactive
[3]
  outcome: inactive
[4]
  AC50: 144 µM (active)
[5]
  outcome: inactive
[6]
  outcome: inactive
[7]
  outcome: inactive
[8]
  outcome: inactive
[9]
  outcome: inactive
[10]
  outcome: inactive
[11]
  AC50: 142 µM (active)
[12]
  outcome: inactive
[13]
  outcome: inactive
[14]
  outcome: inactive
[15]
  outcome: inactive
[16]
  outcome: inactive
[17]
  outcome: inactive
[18]
  outcome: inactive
[19]
  outcome: inactive
